This is part of a sample that, as a whole, favours compounds with a hit. Of some 83,000 tested, about 20% had one in any assay.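 Single-dose data. Exposure time 48 hours. Values below 10 considered active.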 Values without a mark were called inactive. Activity calls are given as the source filed them.

Consider eight compounds from PubChem BioAssay (NCI).

Holding throughout (test): NCI-60 one-dose screen, 48 h (100 = growth as untreated, 0 = no growth, -100 = all killed)
What all share (settings): 10 µM unless noted

The test system of test [1] is NCI-H23 lung.
Test [2] relates to NCI-H226 lung.
In test [3] the test system is NCI-H322M lung.
Test [4] concerns HOP-62 NSCLC.
Test [5] relates to NCI-H460 lung.
In test [6] the test system is NCI-H522 lung.
The subject of test [7] is A549/ATCC NSCLC.
Test [8] has as its system 786-0 renal.
The test system of test [9] is COLO 205 colon.
In test [10] the test system is DU-145 prostate.
For test [11], the system named is K-562 leukemia.
The subject of test [12] is MALME-3M melanoma.
In test [13] the test system is MDA-MB-231 breast.
For test [14], the system named is RXF 393 renal.
For test [15], the system named is SF-268 CNS.
The subject of test [16] is SF-295 CNS.
Test [17] has as its system SF-539 CNS.
Test [18] has as its system UACC-257 melanoma.
In test [19] the test system is M14 melanoma.

As for `COC(=O)c1ccc2c(c1)nc(-c1ccc(Cl)cc1)n2-c1cc(C(C)(C)C)[nH]n1`, the growth in test [1] was 60.7%; in [2] it was 94.3%; in test [3], 92.5%; in test [4], 116%; in test [5], 45.1%; in test [6], 38%. Besides, the growth in test [7] is 47.2%; in test [8], 46%; in test [9] it was 112%; in test [10], 85.9%; in test [11] it was 34.3%; in test [12], 14.8%. Moreover, the growth in test [13] is 92%; in [14], 45.7%; in test [15] it was 68.5%; in test [16], 43.3%; in test [17], 60.4%; in test [18], 62.3%. In [19], the growth is 33.8%.

As for `O=C(Nc1ccc(-n2ccc3c(NC(=O)c4ccccc4)nccc32)cc1)c1ccc(N2CCOCC2)c(C(F)(F)F)c1`, the growth in test [1] is 37.4%; in [2], 43.1%; in test [3] it was 48.6%; in test [4] it was 21.1%; in test [5], 3.48% (active); in test [6], 29.9%. Further, the growth in test [7] is 6.91% (active); in [8], -26.3% (active); in test [9] it was 16.6%; in test [10] it was 38.9%; in [11], 17.4%; in [12] it was 55.5%. The growth in [13] was 52.5%; in [14] it was -66.5% (active); in test [15] it was 37%; in [16] it was -7.34% (active); in test [17] it was 22.6%; in test [18], 55%. The growth in test [19] was 29.1%.

On to `ClCc1c(Cl)c(Cl)c(Cl)c(CCl)c1Cl`, for which the growth was 82.8% in test [1]; 35% in test [2]; 94% in [3]; -28.8% (active) in [4]; 73.8% in [5]; -64.6% (active) in test [6]. Moreover, the growth is 94.9% in test [7]; 76.3% in test [8]; -87.4% (active) in [9]; 14.8% in test [10]; -20.8% (active) in test [11]; -40.3% (active) in [12]. Also, the growth was 47.8% in [13]; -75.9% (active) in [14]; 33.5% in test [15]; 97.5% in test [16]; 97.6% in test [17]; 19.9% in test [18]. Besides, the growth in test [19] was 35.5%.

Take `CCc1c(C)c2ccc(O)c(-c3cc(-c4ccccc4)c(C#N)c(=O)[nH]3)c2oc1=O`: the growth in test [1] was 89%; in [2], 83.8%; in test [3], 95%; in [4], 89.4%; in test [5] it was 112%; in [6] it was 109%. Also, the growth was 90% in test [7]; 105% in test [8]; 115% in test [9]; 96.7% in test [10]; 107% in test [12]; 72.6% in test [13]. The growth in test [14] was 99.2%; in test [15], 108%; in test [16] it was 97.4%; in [17], 113%; in [18], 123%.

On to `NC(N)=N/N=C/c1cccc(Cl)c1Cl`, for which the growth in [1] was 86.9%; in test [2] it was 84.8%; in test [3], 96.9%; in test [4], 82.5%; in test [5], 64.2%; in [6], 80.8%. The growth in [7] was 87.9%; in test [8], 83.6%; in [9], -33.1% (active); in [10], 69.3%; in test [11], 4.22% (active); in test [12], 94.9%. Besides, the growth in [13] was 81.6%; in test [14] it was 81.3%; in [15], 69.5%; in [16] it was 109%; in test [17], 96.4%; in [18], 70.1%. The growth in test [19] is 62.7%.

Take `CC[C@]1(O)C[C@H]2CN(CCc3c([nH]c4ccccc34)C(C(=O)OC)(c3cc4c(cc3OC)N(C)[C@H]3[C@@](O)(C(=O)OC)[C@H](OC(C)=O)[C@]5(CC)[C@@H]6C[C@@H]6CN6CC[C@]43[C@@H]65)C2)C1` (some centres not stated): the growth in test [1] is 19.8%; in [2] it was -25.3% (active); in test [3] it was 53.8%; in test [4], 24.6%; in test [5], 10.7%; in test [6], -9.66% (active). Besides, the growth in test [7] is 19.8%; in [8], -8.75% (active); in [9], -73.3% (active); in test [10] it was 12.1%; in [12] it was 20.5%; in test [13], -12% (active). In addition, the growth was 35% in test [14]; -4.98% (active) in test [15]; -15.1% (active) in test [16]; -22% (active) in test [17]; 68.2% in [18]; -72% (active) in [19].

As for `COc1ccc(-c2conc2-n2nc(-c3ccccc3)nc2-c2ccccc2)cc1`, the growth in [1] was 98.3%; in test [2] it was 89.7%; in test [3] it was 97.6%; in test [4], 95.9%; in [5] it was 120%; in [6], 89.7%. The growth in test [7] was 114%; in [8], 107%; in test [9] it was 112%; in test [10] it was 119%; in [12], 105%; in test [13], 94%. The growth in test [14] was 113%; in test [15], 122%; in test [16], 98.8%; in [17], 107%; in [18] it was 115%; in test [19], 98.6%.

Consider `CCNC(=O)c1ccc2c(c1)nc(-c1ccc(Cl)cc1)n2-c1cc(C(C)(C)C)[nH]n1`, for which the growth in test [1] was 60%; in test [2] it was 46.9%; in test [3] it was 70.9%; in test [4] it was 47.3%; in test [5] it was 36.7%; in [6], 32.3%. Moreover, the growth in test [7] was 48.6%; in test [8], 27.7%; in [9], 51.8%; in [10] it was 71.4%; in test [12], 34.9%; in [13], 64.3%. The growth in test [14] was 36.2%; in test [15] it was 51.6%; in test [16] it was 16.4%; in test [17], 32.6%; in test [18] it was 79.1%; in test [19], 18.1%.
